Several values for one entry are separate records, joined by “and”; a condition that tells them apart may be missing. Equal values may be shown once. Records with an inconclusive call do not appear. Activity calls are given as the source filed them. Calls follow the shape of the dose curve; as a rule, active = well fitted curve in the direction sought with a large enough effect; inconclusive = small, poorly fitted or top-dose-only effect, or another doubt; inactive = no such curve, though single readings can be large; an effect the other way counts as inactive or inconclusive.
Experiments:
[1] = target: Cytochrome P450 3A7 (Homo sapiens) (UniProt P24462); assay: Cytochrome P450 family 3 subfamily A member 7 (CYP3A7) small molecule antagonists: luciferase biochemical qHTS assay (AID 1963596); conditions: P450-Glo CYP3A7 enzyme luminescence, 1 h; series mostly up to 57.4 µM; also: % is scaled to controls: 0 for no effect and ±100 for the full control effect; nearly all actives have a fitted effect of over 40% in size
Procedure, shortened: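 In this luminescent screen, enzyme and proluciferin substrate meet test compound for 10 min before NADPH regeneration solution drives a 1 h room-temperature reaction; detection reagent halts turnover and luminescence is read 20 min later.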

[2] = Viability qHTS for spleen associated tyrosine kinase inhibitor (SYKi) naive MV4-11 cells (AID 1963823); conditions: MV4-11 AML viability, CellTiter-Glo luminescence, 72 h; series mostly up to 45 µM; also: nearly all actives have a fitted effect of over 40% in size; also: potency is read from the fitted curve at half-maximal effect
Procedure, shortened: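 Cells: MV4-11, SYK inhibitor naive, 500 per well. Treatment: library compounds, 72 hr, 37 C, 5% CO2. Read-out: CellTiter-Glo luminescence after 10 min RT.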

[3] = Viability qHTS for spleen associated tyrosine kinase inhibitor (SYKi) drug resistant MV4-11 cells (AID 1963824); conditions: SYKi-resistant MV4-11 viability, CellTiter-Glo, 72 h; series mostly up to 45 µM; also: nearly all actives have a fitted effect of over 35% in size; also: potency is read from the fitted curve at half-maximal effect
Procedure, shortened: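 CellTiter-Glo luminescence, read 10 min after reagent addition, reports viability after a 72 hr compound exposure. Cells are an MV4-11 line made resistant to SYK inhibition, seeded at 500 per well onto compound-containing plates.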

[4] = Cellular viability qHTS for adrenocortical cancer (ACC) cell line SW-13 (AID 1963989); conditions: SW-13 ACC cells viability, CellTiter-Glo, 48 h; activity (max response): hits give low values; also: nearly all actives have a fitted effect of over 65% in size; also: potency is read from the fitted curve at half-maximal effect;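 as to activity (max response): cells grown in serum-free medium with ITS supplement; % is scaled to controls: 0 for no effect and ±100 for the full control effect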
Procedure, shortened: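 48 h treatment, SW-13 in ITS/DMEM serum-free; doses up to 46 uM; readout CellTiter-Glo luminescence; curve fit four-parameter logistic.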

[5] = Quantitative highthroughput screen to assess conditional lethalithy of SEM cells grown in Human Plasma-Like Medium with dialyzed fetal bovine serum (HPLM+ds) (AID 1963882); conditions: SEM B-ALL cells in HPLM+ds, CellTiter-Glo viability, 48 h; series mostly up to 45.8 µM; also: nearly all actives have a fitted effect of over 35% in size; also: potency is read from the fitted curve at half-maximal effect
Procedure, shortened: (§1)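 Each medium arm—HPLM with 10% dialyzed FBS, or RPMI1640 with 5 mM glucose and 10% untreated or dialyzed FBS—was screened against an 11-point, 3-fold compound titration for 48 h at 37 °C, with CellTiter-Glo luminescence as endpoint.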

[6] = Quantitative highthroughput screen to assess conditional lethalithy of SEM cells grown in RPMI1640 with unreated serum (RPMI+s) (AID 1963883); conditions: SEM B-ALL cells, CellTiter-Glo viability, 48 h; series mostly up to 45.8 µM; also: nearly all actives have a fitted effect of over 35% in size; also: potency is read from the fitted curve at half-maximal effect;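 as to Viability: 100% = DMSO wells and 0% = empty wells without cells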
Procedure, shortened: as §1

[7] = Quantitative highthroughput screen to assess conditional lethalithy of SEM cells grown in RPMI1640 with dialyzed fetal bovine serum (RPMI+ds) (AID 1963884); conditions: SEM B-ALL cells, RPMI+dialyzed FBS, CellTiter-Glo viability, 48 h; series mostly up to 45.8 µM; also: nearly all actives have a fitted effect of over 35% in size; also: potency is read from the fitted curve at half-maximal effect;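 as to Viability: 100% = DMSO control wells and 0% = empty wells without cells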
Procedure, shortened: as §1

[8] = Cellular viability qHTS for adrenocortical cancer (ACC) cell line NCI-H295R (AID 1963990); conditions: CellTiter-Glo ATP luminescence, 48 h; series mostly up to 46.1 µM; also: nearly all actives have a fitted effect of over 60% in size; also: potency is read from the fitted curve at half-maximal effect;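 as to activity change, negative = viability loss: 0% = DMSO only wells and -100% = full killing with cytotoxic reference compound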
Procedure, shortened: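 Compound titrations (up to 46 uM final) are applied to NCI-H295R cultures for 48 h at 37C. Viable cell number is estimated by CellTiter-Glo signal, normalised to DMSO and doxorubicin controls.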

Cytochrome P450 3A7 (Homo sapiens), sequence (P24462 whole entry, looked up): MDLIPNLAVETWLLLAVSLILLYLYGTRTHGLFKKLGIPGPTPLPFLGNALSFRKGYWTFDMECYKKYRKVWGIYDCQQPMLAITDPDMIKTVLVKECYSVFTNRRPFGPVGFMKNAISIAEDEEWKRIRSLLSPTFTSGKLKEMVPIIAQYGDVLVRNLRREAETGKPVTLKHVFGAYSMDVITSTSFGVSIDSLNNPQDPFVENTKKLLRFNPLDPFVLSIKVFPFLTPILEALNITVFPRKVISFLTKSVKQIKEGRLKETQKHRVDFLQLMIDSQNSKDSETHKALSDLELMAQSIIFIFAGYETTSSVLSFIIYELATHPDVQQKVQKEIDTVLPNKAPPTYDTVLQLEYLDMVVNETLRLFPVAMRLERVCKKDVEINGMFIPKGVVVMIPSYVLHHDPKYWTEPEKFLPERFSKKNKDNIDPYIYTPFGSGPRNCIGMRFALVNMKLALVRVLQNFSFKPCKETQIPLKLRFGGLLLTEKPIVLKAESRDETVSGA

NCCc1ccn[nH]1
inactive: Potency [1] | Potency [2] | Potency [3] | activity (max response) [4] 3.59%

O=C(O)c1ccc(OCCCOc2ccc(C(=O)O)cc2)cc1
inactive: Potency [1] | Potency [2] | Potency [3] | activity (max response) [4] 5.44%

Cc1cc(C2CCCCC2)n(O)c(=O)c1
active: Potency [2] 2.31 µM and 4.68 µM | Potency [3] 2.59 µM and 3.35 µM and 3.72 µM | Potency [5] 13.2 µM | Potency [6] 11.8 µM | Potency [7] 13.2 µM | Potency [4] 1.3 µM and 25.1 µM
inactive: Potency [1]

CCCCC/C(C=O)=C\c1ccccc1
inactive: Potency [1] | Potency [2] | Potency [3] | activity (max response) [4] 6.34%

CC(=O)OCC(COC(C)=O)OC(C)=O
inactive: Potency [1] | Potency [2] | Potency [3] | activity (max response) [4] 3.85%

CCN(CC)CCNC(=O)c1cc(Cl)c(N)cc1OC
inactive: Potency [1] | Potency [2] | Potency [3] | activity (max response) [4] -0.158%

Cc1nc2ccc(CN(C)c3ccc(C(=O)N[C@@H](CCC(=O)O)C(=O)O)s3)cc2c(=O)[nH]1
inactive: Potency [1] | Potency [6] | Potency [8]
active: Potency [2] 6.6 nM | Potency [3] 7.4 nM

Cc1[nH]c(=O)c(C#N)cc1-c1ccncc1
inactive: Potency [1] | Potency [2] | Potency [3] | Potency [5] | Potency [6] | Potency [7] | Potency [8]

COc1cc2c(Oc3ccc4[nH]c(C)cc4c3F)ncnc2cc1OCCCN1CCCC1
inactive: Potency [1]
active: Potency [2] 13 µM and 3.32 µM | Potency [3] 5.8 µM and 2.63 µM | Potency [5] 9.35 µM | Potency [6] 4.18 µM | Potency [7] 5.26 µM | Potency [4] 25.1 µM | Potency [8] 22.4 µM

CCO[C@H](Cc1ccc(OCCc2ccc(OS(C)(=O)=O)cc2)cc1)C(=O)O
inactive: Potency [1] | Potency [2] | Potency [3] | activity (max response) [4] 6.74%

CC(C(=O)O)c1ccc(CC2CCCC2=O)cc1 (stereo unspecified)
inactive: Potency [1] | Potency [2] | Potency [3] | activity (max response) [4] 7.96%

CCOC(=O)c1cccnc1
inactive: Potency [1] | Potency [2] | Potency [3] | activity (max response) [4] 14.3% | Potency [8]

O=C(Oc1ccccc1C(=O)O)c1ccccc1O
inactive: Potency [1] | Potency [2] | Potency [3] | activity (max response) [4] -2.11% | Potency [8]

FC(F)(F)C(F)(F)C(F)(F)C(F)(F)C(F)(F)C(F)(F)C(F)(F)C(F)(F)Br
inactive: Potency [1] | Potency [2] | Potency [3] | activity (max response) [4] 7.96%

CCCCCCCCCCCCOS(=O)(=O)O
inactive: Potency [1] | Potency [2] | Potency [3] | activity (max response) [4] 4.63%

NC(CSCC(=O)O)C(=O)O (stereo unspecified)
inactive: Potency [1] | Potency [2] | Potency [3] | activity (max response) [4] -12%

O=c1[nH]c([C@@H]2CCCN2)nc2c1oc1ccc(Cl)cc12
active: Potency [2] 8.2 µM and 16.6 µM | Potency [3] 16400 nM
inactive: Potency [1] | activity (max response) [4] -13.8%

CCCCCC[C@@H](CCC)C(=O)O
inactive: Potency [1] | Potency [2] | Potency [3] | activity (max response) [4] 6.05% | Potency [8]

CNC[C@H](O)c1cccc(O)c1
inactive: Potency [1] | Potency [3] | activity (max response) [4] 10.6% and -8.09% | Potency [8]
active: Potency [2] 531 nM

CCn1cc(C(=O)O)c(=O)c2cnc(N3CCCC3)nc21
inactive: activity change, negative = inhibition [1] 25.3% [at 11.5 µM] | viability (% of control) [2] 74.1% [at 9.25 µM] | viability, % of control [3] 103% [at 9.25 µM] | activity (max response) [4] -7.72% | activity change, negative = viability loss [8] -14.1% [at 9.17 µM]

CCCC(O)C(CC)CO (stereo unspecified)
inactive: Potency [1] | Potency [2] | Potency [3] | activity (max response) [4] 8.36%

N=C(N)N1CCc2ccccc2C1
inactive: activity change, negative = inhibition [1] 2.18% [at 4.83 µM] | viability (% of control) [2] 81.1% [at 4.97 µM] | viability, % of control [3] 96.6% [at 4.97 µM] | activity (max response) [4] -5.8% | activity change, negative = viability loss [8] -6.61% [at 3.81 µM]

Nc1cc(=O)[nH]c(N)n1
inactive: Potency [1] | Potency [2] | Potency [3] | activity (max response) [4] -6.62% | Potency [8]

Cc1[nH]c(/C=C2\C(=O)Nc3ccc(F)cc32)c(C)c1C(=O)NC[C@H](O)CN1CCOCC1
inactive: Potency [1] | activity (max response) [4] -9.94%
active: Potency [2] 13 nM and 26.3 nM | Potency [3] 23.1 nM and 46.8 nM

CC(=O)N(CC(O)CN(C(C)=O)c1c(I)c(C(=O)NCC(O)CO)c(I)c(C(=O)NCC(O)CO)c1I)c1c(I)c(C(=O)NCC(O)CO)c(I)c(C(=O)NCC(O)CO)c1I (stereo unspecified)
inactive: Potency [1] | Potency [2] | Potency [3] | activity (max response) [4] 14.1%

Oc1ccccc1-c1nnco1
inactive: Potency [1] | Potency [2] | Potency [3] | activity (max response) [4] 12.7%

CC[C@@]1(c2ccccc2)NC(=O)N(C)C1=O
inactive: Potency [1] | Potency [2] | Potency [3] | activity (max response) [4] 8.31%

CC(C(=O)O)c1cccc(Oc2ccccc2)c1 (stereo unspecified)
inactive: Potency [1] | Potency [2] | Potency [3] | activity (max response) [4] 9.95% | Potency [8]

Reference: PubChem BioAssay (NCATS)
